# Screening results as filed in PubChem BioAssay.
# aSyn UTR act – Activators working through SNCA 5'UTR binding (MLPCN); alpha-synuclein 5'UTR reporter, activators screen; activity score, % (tested at 7.5 µM), hits read low; hit rate 7.1% among 300,000; in the data active = activity score below about -60%
# Starred values were filed as active, the others as inactive. Not all results are given here.
SMILES,aSyn UTR act
Cc1cccnc1NC(=O)c1sc2ccccc2c1Cl,-70.3*
O=C(Cc1cccs1)N/N=C/C(Cl)=C/c1ccccc1,-192.5*
CCCCOc1ccc(C(=O)Nc2ccncc2)cc1,-123.3*
COc1cc(C(=O)NC(=S)N(CCc2ccccc2)CCc2ccccc2)cc(OC)c1OC,69.2
COC(=O)c1sccc1NC(=O)COc1ccc(Cl)cc1Cl,-161.7*
CN(/N=C/c1cc(Br)cc(Br)c1O)c1cccc(C(F)(F)F)n1,70.2
Cc1cc(C(=O)Cn2nnc3ccccc3c2=O)c(C)n1-c1ccccc1F,54.2
CCc1ccc(CN(C(=O)c2cc3ccccc3oc2=O)C2CCS(=O)(=O)C2)cc1 (stereo not given),-143.8*
O=C(/C=C/c1ccco1)Nc1cccnc1,-122.1*
Cc1nn(-c2nc3ccccc3s2)c(N)c1-c1ccc(Cl)cc1,-203.4*
O=C(c1ccc(-c2ccccc2)cc1)N1CCCC1,-87.7*
Cc1cc(/C(N)=N/OC(=O)Nc2ccc(Cl)cc2)no1,-91.7*
COc1ccc(OC)c(Nc2cc(-c3ccccc3)nc(N)n2)c1,67.8
O=C(OCc1cccc(F)c1)c1ccc2c(c1)-c1ccccc1C2=O,-68.4*
O=C(Cc1nc2ccccc2[nH]c1=O)c1ccccc1,-172.2*
CCCC(=O)Nc1ccc(NC(=O)c2cc3ccccc3o2)c(OC)c1,-222.5*
Cc1ccccc1CSc1ccc(-c2ccc3c(c2)OCO3)nn1,-82.8*
COc1cc2ccccc2cc1C(=O)Nc1sc2c(c1C(N)=O)CCN(C(C)C)C2,102.4
N#C/C(=C/c1ccc(N2CCCCC2)o1)C(=O)Nc1ccc(Cl)cc1,-152.0*
CC(C)NCC(O)Cn1c2c(c3ccccc31)CCc1c-2cnn1-c1ccccc1 (stereo not given),107.8
Cc1cccc(NCc2ccc(O)c3ncccc23)c1C,55.6
CC(=O)C(Sc1nc(N2CCOCC2)nc(N2CCOCC2)n1)C(=O)Nc1ccccc1 (stereo not given),-66.0*
CN(C)c1ccc(C(=O)c2ccccc2)cc1,-119.0*
Cc1occc1-c1nnc(SCC(=O)Nc2ccccn2)o1,-114.9*
COc1ccc(-c2nc(=S)c3c([nH]2)Oc2ccc(C)cc2C3)cc1O,-75.6*
SMILES,aSyn UTR act
COc1cccc(/C=N/n2cnc3ccccc32)c1OC,-191.3*
Cc1cc(N)c(NC2=CC(=O)CC(C)(C)C2)cc1C,-107.7*
Cc1cccc(NC(=O)c2ccc(N3CCOCC3)c([N+](=O)[O-])c2)n1,-114.7*
N#Cc1ccc(-c2ccc(OCC3CNC(=O)O3)cc2)cc1 (stereo not given),-74.7*
Cc1nc2ccccc2c(=O)n1/N=C/c1ccccc1Cl,-90.5*
CN(C)c1ccc(N/C=C/C(=O)c2ccco2)cc1,-105.1*
c1cncc(Nc2nc(-c3cccnc3)cs2)c1,-71.6*
Cc1ccc2oc(C(=O)N3CCCCCC3)c(C)c2c1,-77.8*
CC(=O)N=C1SC2CS(=O)(=O)CC2N1c1ccc(-c2nc3ccc(C)cc3s2)cc1 (stereo not given),-164.1*
CC(=O)c1cc(-c2ccccc2)n(CC(=O)NC2CCCC2)c1C,-64.9*
O=[N+]([O-])c1cc(/C=N\Nc2ccccn2)ccc1Cl,-90.5*
Cc1ccccc1-n1ncc2c(SCC(=O)NCc3cccs3)ncnc21,-113.6*
CC(=O)c1ccc(-n2c(CCC(=O)O)ccc2-c2cccs2)cc1,-98.7*
Cc1ccc(NC(=O)O/N=C/c2ccc(N(C)C)cc2)cc1,-71.1*
Cc1ccc(C(=O)O/N=C(\N)c2ccc(Br)cc2)cc1,-215.0*
COc1ccccc1-c1cc(C(=O)Nc2cccnc2)no1,54.7
CCOC(=O)c1cn(-c2ccc([N+](=O)[O-])cc2)c2cc(Cl)c([N+](=O)[O-])cc2c1=O,-110.0*
Cc1csc(Nc2ccc(Cl)cc2)n1,-112.6*
Cc1oc(-c2ccc3c(c2)OCCO3)cc1C(=O)O,-135.1*
Cc1cccc(Nc2nnc(SCC(=O)Nc3cccc(S(=O)(=O)N4CCCCC4)c3)s2)c1,-151.6*
COC(=O)C1=C(C)NC(C)=C(C(=O)OC)C1c1ccc(-c2cccc(Cl)c2Cl)o1,-72.3*
N/C(=N\OC(=O)COc1ccc(Cl)cc1Cl)c1cccnc1,-146.3*
CCSc1nc2ccccc2n1C(=O)/C=C/c1ccc(OC)c(OC)c1,-168.0*
C/C(=N\NC(=O)c1ccncc1)c1ccc(NC(=O)c2ccc(Cl)cc2)cc1,-115.9*
O=C(Nc1ccccc1)N(CCCN1CCOCC1)Cc1ccccc1F,-84.2*
SMILES,aSyn UTR act
NNC(=O)c1cccc(COc2ccc3c(c2)CCC3)c1,70.6
O=C(CSc1ccc(-c2ccccc2)nn1)c1cccs1,-94.3*
COc1cccc(/C=N/NC(=O)c2ccoc2C)c1,-125.2*
COc1cc(OC)cc(C(=O)Nc2ccccc2C(=O)N2CCCC2)c1,-123.1*
CC(=O)N1N=C(c2ccccc2)CC1c1cn(C)c2ccccc12 (stereo not given),-117.5*
CN(C)CCC(=O)C(Cc1ccccc1)c1ccccc1 (stereo not given),98.9
CC(SC1=NCCS1)C(=O)Nc1nnc(-c2ccc(Cl)cc2)s1 (stereo not given),-63.0*
CCC1(COC(=O)Nc2cccc(Cl)c2)COC1,-93.4*
CCOC(=O)c1cc2c(C)n(-c3ccc(C)cc3)c(C)c2ccc1=O,-64.2*
Cc1ccc2nc(Cl)c(/C=C/C(=O)c3ccco3)cc2c1,-151.2*
COc1cc(C2C=C(Nc3ccccc3)C(=O)N2c2ccccc2)ccc1O (stereo not given),-72.1*
CN1CCc2c(sc(NC(=O)C3COc4ccccc4O3)c2C(N)=O)C1 (stereo not given),-116.8*
COc1ccc(C(=O)CNc2ccc3ccccc3c2)cc1,-70.1*
Cc1ccc(NC(=O)CSc2n[nH]c(-c3ccccn3)n2)cc1,58.5
Cc1onc(-c2ccccc2Cl)c1C(=O)Nc1nc2c(s1)CCCC2,-121.3*
O=C(COc1ccccc1)Nc1cccc(-c2nc3cc4ccccc4cc3[nH]2)c1,-140.2*
COc1ccc(C(=O)NC(=S)Nc2nc(C)cc(C)n2)cc1Br,-77.4*
Nc1c(C(=O)NCc2ccco2)nnn1-c1ccccc1,-125.1*
Cc1nc(S(=O)(=O)NC2CCCCC2)c(C#N)c(C)c1Cl,-90.6*
O=C(Nc1ccc(F)cc1)Nc1nnc(-c2ccco2)s1,-99.6*
CCCCOc1ncnc2c1[nH]c1ccc(F)cc12,-117.6*
O=C(CSC1=NCCS1)N1CCc2ccccc21,-197.6*
Fc1ccc(N2CCN(c3cnc4ccccc4n3)CC2)cc1,-251.3*
Cc1ccc(OCCOc2ccc(Cl)cc2Cl)c([N+](=O)[O-])n1,-87.5*
COc1ccccc1C1=NOC(CN2C(=O)c3ccccc3S2(=O)=O)C1 (stereo not given),-126.6*
SMILES,aSyn UTR act
CC(=O)c1ccc(NC(=O)CCOc2cc(C)ccc2C)cc1,-91.1*
O=C(Nc1ccc(Cl)cc1)c1ccc2c(c1)OCO2,-83.5*
COc1ccc(/C=C/C2=NC(=C\N(C)C)/C(=O)O2)cc1,-151.2*
Cc1cc(C(=O)COC(=O)c2ccc[nH]c2=O)c(C)n1C1CC1,-99.1*
O=C(c1cccc(-c2nnc(-c3ccccc3)o2)c1)N1CCCCC1,-76.1*
C/C(=N\NC(=O)c1ccc(F)cc1)c1ccccn1,-93.2*
C=CCNC(=O)C1CC(=O)N(c2ccc(OCc3ccc(F)cc3)cc2)C1 (stereo not given),-95.3*
O=C(Nc1ccncc1)c1ccc2c(c1)OCCO2,-67.8*
CN(C(=O)c1cccc(COc2ccc(Cl)cc2Cl)c1)c1ccccc1,-120.0*
CC(C)c1ccc(NC(=O)c2ccc3snnc3c2)cc1,-117.5*
COc1cc(/C=C2/CCC/C(=C\c3cc(O)c(OC)c(Cl)c3)C2=O)cc(Cl)c1O,-142.7*
Cc1ccc(CSc2ncnc3c2cnn3-c2ccc(C)cc2)cc1,-93.0*
O=C(Nc1nnc(-c2ccc3c(c2)CCCC3)o1)C1CCCCC1,-84.3*
CCOc1ccccc1-c1nc(-c2cccc(Br)c2)no1,-134.8*
CC(C)C(=O)N1CCN(c2nc3ccc(Cl)cc3s2)CC1,-139.6*
COc1ccc(-c2cn3cc(C)ccc3n2)cc1F,77.5
